This is an account of results in paper PMC7862700, “An all-to-all approach to the identification of sequence-specific readers for epigenetic DNA modifications on cytosine”.

Test in all cases: DAPPL (digital affinity profiling via proximity ligation, sequencing); 10 mM Tris-HCl pH 7.5, 50 mM NaCl, 1 mM DTT, 4% glycerol, room temperature, 30 min; GST-TFs on glutathione beads, 16-mer random dsDNA library, 0.1% formaldehyde crosslink after washing; high values mean tight binding
Common to all, as to conditions: protein: recombinant; tags: N-terminal GST; dsDNA, one strand shown

The target in one assay is T1, ELK1 (Homo sapiens, UniProt P19419 1-428).
T1 sequence: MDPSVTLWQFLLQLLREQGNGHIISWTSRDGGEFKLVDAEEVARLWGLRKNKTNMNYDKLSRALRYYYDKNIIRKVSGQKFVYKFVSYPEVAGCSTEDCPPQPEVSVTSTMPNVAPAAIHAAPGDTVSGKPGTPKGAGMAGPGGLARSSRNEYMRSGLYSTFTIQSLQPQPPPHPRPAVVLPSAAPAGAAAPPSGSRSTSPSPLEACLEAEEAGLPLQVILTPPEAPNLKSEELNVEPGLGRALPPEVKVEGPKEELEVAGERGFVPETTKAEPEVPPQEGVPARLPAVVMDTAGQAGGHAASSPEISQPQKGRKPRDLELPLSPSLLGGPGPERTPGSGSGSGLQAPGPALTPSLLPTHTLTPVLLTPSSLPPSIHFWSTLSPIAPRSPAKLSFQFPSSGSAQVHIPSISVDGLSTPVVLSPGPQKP
An outline of the steps: (§1)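 GST fusions of human transcription factors were expressed in yeast and captured with glutathione beads. Once given DNA barcodes and pooled alongside a tag-only sample, they were incubated for 30 min at room temperature with 200 nmole of a random double-stranded 16-mer DNA library in Tris/NaCl/DTT/glycerol buffer, then washed, crosslinked (0.1% formaldehyde), proximity-ligated, PCR-amplified and sequenced on an Illumina NextSeq500. The binding signal of each hexamer is its read frequency for a factor divided by its frequency for the tag-only sample.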

For the next assay, the target named is T2, GABPA (Homo sapiens, UniProt Q06546 1-454).
T2 sequence: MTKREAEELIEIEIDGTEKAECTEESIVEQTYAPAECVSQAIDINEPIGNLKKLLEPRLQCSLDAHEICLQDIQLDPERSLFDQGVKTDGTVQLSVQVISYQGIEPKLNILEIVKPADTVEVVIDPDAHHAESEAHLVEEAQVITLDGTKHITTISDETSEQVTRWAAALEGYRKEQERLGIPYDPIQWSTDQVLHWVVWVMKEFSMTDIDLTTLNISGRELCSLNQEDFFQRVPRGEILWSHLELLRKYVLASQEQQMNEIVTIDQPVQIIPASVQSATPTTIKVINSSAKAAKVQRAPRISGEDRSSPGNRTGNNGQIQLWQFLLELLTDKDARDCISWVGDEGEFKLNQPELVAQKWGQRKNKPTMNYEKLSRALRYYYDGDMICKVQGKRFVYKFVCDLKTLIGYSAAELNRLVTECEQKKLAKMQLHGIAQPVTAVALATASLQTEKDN
An outline of the steps: as §1

The target of another assay is T3, ERG (Homo sapiens, UniProt P11308 1-479).
T3 sequence: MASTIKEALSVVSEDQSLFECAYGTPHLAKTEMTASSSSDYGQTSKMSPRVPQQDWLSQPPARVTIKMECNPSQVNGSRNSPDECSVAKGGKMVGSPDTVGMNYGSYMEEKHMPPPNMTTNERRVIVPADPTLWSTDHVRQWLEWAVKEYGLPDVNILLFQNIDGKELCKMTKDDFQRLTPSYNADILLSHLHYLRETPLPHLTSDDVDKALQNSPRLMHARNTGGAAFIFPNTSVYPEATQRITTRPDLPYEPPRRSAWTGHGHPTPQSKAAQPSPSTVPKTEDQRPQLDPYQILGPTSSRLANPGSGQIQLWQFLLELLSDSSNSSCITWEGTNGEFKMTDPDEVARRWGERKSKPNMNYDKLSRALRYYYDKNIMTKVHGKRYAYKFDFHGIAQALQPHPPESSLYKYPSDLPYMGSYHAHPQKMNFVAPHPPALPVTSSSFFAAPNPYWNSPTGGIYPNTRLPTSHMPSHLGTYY
An outline of the steps: as §1

Another assay addresses ELF1 (Homo sapiens, UniProt P32519 1-619). An outline of the steps:
as §1

The target of the next assay is T4, EHF (Homo sapiens, UniProt Q9NZC4 1-300).
T4 sequence: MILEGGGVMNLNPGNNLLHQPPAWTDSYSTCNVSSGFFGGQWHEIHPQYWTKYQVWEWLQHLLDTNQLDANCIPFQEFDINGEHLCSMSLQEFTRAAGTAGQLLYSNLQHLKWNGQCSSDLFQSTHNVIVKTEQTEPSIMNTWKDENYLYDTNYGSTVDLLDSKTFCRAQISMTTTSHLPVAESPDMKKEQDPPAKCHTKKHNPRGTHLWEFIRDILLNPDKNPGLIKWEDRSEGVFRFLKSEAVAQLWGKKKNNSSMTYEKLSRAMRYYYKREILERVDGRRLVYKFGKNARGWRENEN
Put shortly:
as §1

A further assay deals with T5, FEV (Homo sapiens, UniProt Q99581 1-238).
T5 sequence: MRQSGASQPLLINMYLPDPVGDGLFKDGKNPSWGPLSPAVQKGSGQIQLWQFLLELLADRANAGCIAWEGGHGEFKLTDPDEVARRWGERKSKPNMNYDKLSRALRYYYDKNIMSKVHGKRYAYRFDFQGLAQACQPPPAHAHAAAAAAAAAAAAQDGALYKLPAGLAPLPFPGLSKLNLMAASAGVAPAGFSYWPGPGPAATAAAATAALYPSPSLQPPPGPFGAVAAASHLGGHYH
Put shortly: as §1

Another assay has as its target ETV5 (Homo sapiens, UniProt P41161 1-510). An outline of the steps: as §1
The target of another assay is ELF4 (Homo sapiens, UniProt Q99607 1-663). An outline of the steps:
as §1

For a further assay, the target named is T6, ETV2 (Homo sapiens, UniProt O00321 1-342).
T6 sequence: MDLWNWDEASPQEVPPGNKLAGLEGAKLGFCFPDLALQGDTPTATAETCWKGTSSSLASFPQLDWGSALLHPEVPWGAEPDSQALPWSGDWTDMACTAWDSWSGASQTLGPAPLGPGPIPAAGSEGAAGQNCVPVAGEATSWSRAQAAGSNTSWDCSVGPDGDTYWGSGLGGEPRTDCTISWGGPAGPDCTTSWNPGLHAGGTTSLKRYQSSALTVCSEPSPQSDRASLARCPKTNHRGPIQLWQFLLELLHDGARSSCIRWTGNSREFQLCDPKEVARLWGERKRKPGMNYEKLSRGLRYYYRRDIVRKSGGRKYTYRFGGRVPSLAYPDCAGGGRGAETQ
An outline of the steps: as §1

The next assay addresses T7, ELF3 (Homo sapiens, UniProt P78545 1-371).
T7 sequence: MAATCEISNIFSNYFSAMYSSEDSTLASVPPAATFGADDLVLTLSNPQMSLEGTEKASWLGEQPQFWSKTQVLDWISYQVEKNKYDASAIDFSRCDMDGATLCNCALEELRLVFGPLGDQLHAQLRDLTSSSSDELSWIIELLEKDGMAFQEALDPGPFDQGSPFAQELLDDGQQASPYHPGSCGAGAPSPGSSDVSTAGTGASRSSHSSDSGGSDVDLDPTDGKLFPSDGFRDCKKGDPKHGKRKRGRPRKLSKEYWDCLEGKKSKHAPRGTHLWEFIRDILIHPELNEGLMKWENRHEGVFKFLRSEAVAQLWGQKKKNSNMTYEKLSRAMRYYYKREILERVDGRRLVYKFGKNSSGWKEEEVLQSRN
Put shortly:
as §1

For another assay, the target named is ETV1 (Homo sapiens, UniProt P50549 1-477). Put shortly: as §1
Sequence of ETV1 (P50549 whole entry): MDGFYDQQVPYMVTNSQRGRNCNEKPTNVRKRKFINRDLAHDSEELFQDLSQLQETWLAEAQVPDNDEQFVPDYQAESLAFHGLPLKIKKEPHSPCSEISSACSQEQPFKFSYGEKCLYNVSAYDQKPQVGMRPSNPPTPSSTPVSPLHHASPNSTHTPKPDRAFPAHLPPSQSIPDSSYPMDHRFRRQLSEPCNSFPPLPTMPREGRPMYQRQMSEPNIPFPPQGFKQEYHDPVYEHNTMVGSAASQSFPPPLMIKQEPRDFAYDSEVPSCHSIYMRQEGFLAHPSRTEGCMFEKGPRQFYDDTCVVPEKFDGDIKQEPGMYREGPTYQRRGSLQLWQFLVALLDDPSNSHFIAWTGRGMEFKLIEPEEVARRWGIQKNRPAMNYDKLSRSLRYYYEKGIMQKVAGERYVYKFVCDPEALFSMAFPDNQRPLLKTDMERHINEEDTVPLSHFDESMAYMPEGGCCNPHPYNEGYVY
The next assay deals with T8, ERF (Homo sapiens, UniProt P50548 1-548).
T8 sequence: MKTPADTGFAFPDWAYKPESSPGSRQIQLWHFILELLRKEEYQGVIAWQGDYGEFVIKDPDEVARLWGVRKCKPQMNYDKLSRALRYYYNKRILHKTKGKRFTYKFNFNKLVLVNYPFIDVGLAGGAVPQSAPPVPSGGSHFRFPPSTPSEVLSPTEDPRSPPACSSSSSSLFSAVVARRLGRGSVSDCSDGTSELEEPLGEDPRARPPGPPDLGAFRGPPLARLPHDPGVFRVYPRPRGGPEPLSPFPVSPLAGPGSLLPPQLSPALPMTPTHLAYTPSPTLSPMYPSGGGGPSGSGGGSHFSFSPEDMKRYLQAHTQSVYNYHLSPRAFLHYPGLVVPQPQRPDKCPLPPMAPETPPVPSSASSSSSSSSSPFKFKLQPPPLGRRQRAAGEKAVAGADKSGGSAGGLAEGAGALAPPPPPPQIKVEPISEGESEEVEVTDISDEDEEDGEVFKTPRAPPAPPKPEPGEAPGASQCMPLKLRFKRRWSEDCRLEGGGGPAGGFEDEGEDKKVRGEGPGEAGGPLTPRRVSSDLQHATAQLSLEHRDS
An outline of the steps: as §1

Another assay concerns the target T9, ETV3L (Homo sapiens, UniProt Q6ZN32 1-361).
T9 sequence: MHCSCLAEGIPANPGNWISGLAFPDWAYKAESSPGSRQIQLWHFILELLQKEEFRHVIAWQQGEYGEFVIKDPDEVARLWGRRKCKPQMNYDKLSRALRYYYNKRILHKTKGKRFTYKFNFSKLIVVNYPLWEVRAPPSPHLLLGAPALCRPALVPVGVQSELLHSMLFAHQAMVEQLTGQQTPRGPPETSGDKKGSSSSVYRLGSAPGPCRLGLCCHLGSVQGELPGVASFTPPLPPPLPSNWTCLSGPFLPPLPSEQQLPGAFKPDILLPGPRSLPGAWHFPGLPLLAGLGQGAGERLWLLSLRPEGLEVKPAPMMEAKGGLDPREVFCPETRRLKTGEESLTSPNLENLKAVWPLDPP
An outline of the steps:
as §1

A further assay deals with T10, ETS2 (Homo sapiens, UniProt P15036 1-469).
T10 sequence: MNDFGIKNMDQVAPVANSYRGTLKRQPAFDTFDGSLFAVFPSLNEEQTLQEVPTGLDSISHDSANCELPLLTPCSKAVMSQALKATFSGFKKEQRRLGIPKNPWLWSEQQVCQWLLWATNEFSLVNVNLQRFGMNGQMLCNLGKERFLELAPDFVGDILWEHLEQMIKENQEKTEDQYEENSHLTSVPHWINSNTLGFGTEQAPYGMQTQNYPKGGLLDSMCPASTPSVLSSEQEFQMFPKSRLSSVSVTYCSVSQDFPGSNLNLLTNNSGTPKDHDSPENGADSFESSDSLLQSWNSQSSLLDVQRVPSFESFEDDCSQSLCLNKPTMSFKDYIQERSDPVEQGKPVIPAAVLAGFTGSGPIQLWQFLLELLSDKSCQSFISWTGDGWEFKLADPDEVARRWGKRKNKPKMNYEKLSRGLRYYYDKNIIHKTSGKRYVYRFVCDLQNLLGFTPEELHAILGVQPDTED
An outline of the steps:
as §1

Another assay has as its target T11, SPDEF (Homo sapiens, UniProt O95238 1-335).
T11 sequence: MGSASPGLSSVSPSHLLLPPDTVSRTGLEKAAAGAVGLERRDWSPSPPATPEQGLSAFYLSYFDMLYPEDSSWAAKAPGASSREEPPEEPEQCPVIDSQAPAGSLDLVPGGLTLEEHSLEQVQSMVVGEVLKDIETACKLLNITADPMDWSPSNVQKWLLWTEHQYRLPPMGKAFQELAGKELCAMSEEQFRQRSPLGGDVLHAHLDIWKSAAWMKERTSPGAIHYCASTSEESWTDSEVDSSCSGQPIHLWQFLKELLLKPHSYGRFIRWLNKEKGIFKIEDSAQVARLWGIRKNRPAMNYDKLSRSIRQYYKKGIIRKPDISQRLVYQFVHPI
Put shortly:
as §1

For another assay, the target named is T12, ETV7 (Homo sapiens, UniProt Q9Y603 1-341).
T12 sequence: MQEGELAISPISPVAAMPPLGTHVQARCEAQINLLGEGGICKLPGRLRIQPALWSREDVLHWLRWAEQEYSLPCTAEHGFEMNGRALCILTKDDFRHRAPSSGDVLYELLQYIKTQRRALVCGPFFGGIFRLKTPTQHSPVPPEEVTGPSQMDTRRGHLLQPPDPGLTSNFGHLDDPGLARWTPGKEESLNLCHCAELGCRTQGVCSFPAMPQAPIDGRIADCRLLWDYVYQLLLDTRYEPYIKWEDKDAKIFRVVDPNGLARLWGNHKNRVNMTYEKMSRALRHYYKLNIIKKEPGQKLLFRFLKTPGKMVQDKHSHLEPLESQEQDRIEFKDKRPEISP
Put shortly:
as §1

Another assay deals with T13, ETV3 (Homo sapiens, UniProt P41162-2 1-143).
T13 sequence: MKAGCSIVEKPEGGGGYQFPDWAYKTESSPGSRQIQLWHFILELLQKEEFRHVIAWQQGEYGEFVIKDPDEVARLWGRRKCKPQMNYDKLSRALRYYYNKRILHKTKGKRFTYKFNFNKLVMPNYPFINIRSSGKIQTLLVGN
Put shortly:
as §1

Another assay concerns the target ETV6 (Homo sapiens, UniProt P41212 1-452). An outline of the steps:
as §1

Sequence of ETV5 (P41161 whole entry): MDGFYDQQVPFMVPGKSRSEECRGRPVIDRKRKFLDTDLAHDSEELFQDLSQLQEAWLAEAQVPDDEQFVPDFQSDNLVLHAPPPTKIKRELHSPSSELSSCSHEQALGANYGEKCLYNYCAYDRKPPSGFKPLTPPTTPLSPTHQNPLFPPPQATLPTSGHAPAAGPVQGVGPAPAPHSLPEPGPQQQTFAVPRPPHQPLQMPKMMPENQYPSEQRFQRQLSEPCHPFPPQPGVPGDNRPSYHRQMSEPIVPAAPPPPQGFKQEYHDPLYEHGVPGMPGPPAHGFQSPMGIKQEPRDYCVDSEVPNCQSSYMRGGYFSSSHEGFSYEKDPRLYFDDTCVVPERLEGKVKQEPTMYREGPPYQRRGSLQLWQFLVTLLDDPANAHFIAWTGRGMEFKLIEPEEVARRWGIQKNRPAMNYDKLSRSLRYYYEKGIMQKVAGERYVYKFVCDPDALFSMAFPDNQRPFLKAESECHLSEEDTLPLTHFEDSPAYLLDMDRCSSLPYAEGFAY
Sequence of ELF4 (Q99607 whole entry): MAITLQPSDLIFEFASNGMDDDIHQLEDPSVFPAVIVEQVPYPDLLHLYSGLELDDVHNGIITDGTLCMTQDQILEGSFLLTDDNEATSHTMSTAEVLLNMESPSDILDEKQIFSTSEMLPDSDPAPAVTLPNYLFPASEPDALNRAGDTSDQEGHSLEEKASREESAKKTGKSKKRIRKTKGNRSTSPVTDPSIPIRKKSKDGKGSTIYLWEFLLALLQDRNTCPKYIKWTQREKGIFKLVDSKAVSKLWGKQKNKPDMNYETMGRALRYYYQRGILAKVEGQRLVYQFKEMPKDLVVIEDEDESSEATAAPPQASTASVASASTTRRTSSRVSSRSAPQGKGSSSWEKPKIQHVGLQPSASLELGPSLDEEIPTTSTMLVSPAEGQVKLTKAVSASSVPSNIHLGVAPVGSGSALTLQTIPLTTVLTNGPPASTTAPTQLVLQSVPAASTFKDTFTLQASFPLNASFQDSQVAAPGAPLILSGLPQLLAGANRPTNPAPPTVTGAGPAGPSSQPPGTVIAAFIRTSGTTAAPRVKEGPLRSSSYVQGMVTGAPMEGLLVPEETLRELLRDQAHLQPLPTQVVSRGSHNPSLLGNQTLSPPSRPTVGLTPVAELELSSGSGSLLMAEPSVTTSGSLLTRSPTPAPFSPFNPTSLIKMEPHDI
Sequence of ETV6 (P41212 whole entry): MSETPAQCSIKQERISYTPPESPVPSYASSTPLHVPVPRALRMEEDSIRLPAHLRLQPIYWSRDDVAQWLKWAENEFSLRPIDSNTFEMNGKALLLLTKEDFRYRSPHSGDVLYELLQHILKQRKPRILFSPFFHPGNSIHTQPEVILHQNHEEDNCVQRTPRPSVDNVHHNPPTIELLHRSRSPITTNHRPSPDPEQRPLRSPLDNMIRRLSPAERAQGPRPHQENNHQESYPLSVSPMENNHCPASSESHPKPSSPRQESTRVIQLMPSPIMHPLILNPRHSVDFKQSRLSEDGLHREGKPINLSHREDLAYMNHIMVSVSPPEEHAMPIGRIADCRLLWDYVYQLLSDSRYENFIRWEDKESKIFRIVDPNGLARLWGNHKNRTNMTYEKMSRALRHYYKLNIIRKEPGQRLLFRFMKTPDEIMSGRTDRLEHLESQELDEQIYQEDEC
Sequence of ELF1 (P32519 whole entry): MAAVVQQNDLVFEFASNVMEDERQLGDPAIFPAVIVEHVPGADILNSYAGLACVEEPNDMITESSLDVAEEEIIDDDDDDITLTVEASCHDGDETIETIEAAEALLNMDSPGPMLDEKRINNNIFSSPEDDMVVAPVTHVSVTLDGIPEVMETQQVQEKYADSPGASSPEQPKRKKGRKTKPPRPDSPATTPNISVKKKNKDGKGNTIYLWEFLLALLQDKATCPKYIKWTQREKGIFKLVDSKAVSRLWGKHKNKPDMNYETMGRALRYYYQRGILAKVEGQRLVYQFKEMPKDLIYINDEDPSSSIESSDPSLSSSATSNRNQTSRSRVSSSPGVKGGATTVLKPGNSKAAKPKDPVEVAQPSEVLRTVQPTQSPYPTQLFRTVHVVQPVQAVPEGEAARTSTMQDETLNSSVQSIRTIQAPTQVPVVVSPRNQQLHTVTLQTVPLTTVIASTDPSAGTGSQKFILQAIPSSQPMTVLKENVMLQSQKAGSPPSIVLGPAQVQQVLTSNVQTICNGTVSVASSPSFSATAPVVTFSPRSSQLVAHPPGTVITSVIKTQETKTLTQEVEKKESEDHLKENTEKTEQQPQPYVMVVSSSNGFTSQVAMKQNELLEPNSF

Take ACGCCG: the binding signal with ELK1 is 1.11 fold enrichment (6-mer frequency, TF over GST control); with GABPA, 1.11 fold enrichment (6-mer frequency, TF over GST control); with ERG it was 1.02 fold enrichment (6-mer frequency, TF over GST control); in the assay with ELF1, 1.13 fold enrichment (6-mer frequency, TF over GST control); with EHF it was 1.14 fold enrichment (6-mer frequency, TF over GST control); with FEV, 1.14 fold enrichment (6-mer frequency, TF over GST control). Moreover, the binding signal with ETV5 was 1.12 fold enrichment (6-mer frequency, TF over GST control); with ELF4 it was 1.07 fold enrichment (6-mer frequency, TF over GST control); with ETV2, 1.07 fold enrichment (6-mer frequency, TF over GST control); with ELF3 it was 1.15 fold enrichment (6-mer frequency, TF over GST control); with ETV1, 1.11 fold enrichment (6-mer frequency, TF over GST control); with ERF, 1.12 fold enrichment (6-mer frequency, TF over GST control). For the same sequence, the binding signal with ETV3L was 1.08 fold enrichment (6-mer frequency, TF over GST control); with ETS2, 1.01 fold enrichment (6-mer frequency, TF over GST control); with SPDEF it was 1.04 fold enrichment (6-mer frequency, TF over GST control); with ETV7 it was 1.14 fold enrichment (6-mer frequency, TF over GST control); in the assay with ETV3, 1.05 fold enrichment (6-mer frequency, TF over GST control); in the assay with ETV6, 1.14 fold enrichment (6-mer frequency, TF over GST control).
